Most compounds without a hit are left out; they make up all but 9.2% or so of the library.
UCHL1 block = inhibitors of human UCHL1 deubiquitinase; Ubiquitin carboxyl-terminal hydrolase isozyme L1 (Homo sapiens), P09936; purified UCHL1, Ub-rhodamine cleavage fluorescence; inhibition, % at 20 µM; actives 0.2% (n = 47,000); AID 1645859, 2021
OTUD3 inh = inhibitors of human OTUD3 deubiquitinase; OTU domain-containing protein 3 (Homo sapiens), Q5T2D3; purified OTUD3, Ub-rhodamine fluorescence, 2 h; inhibition, % at 25 µM; actives 0.7% (n = 47,000); AID 1645858, 2021
USP10 inh = inhibitors of human USP10 deubiquitinase; inhibition, % at 20 µM; actives 1.1% (n = 47,000); purified USP10, Ub-rhodamine fluorescence, 60 min; AID 1645856, 2021
USP7 block = inhibitors of human USP7 deubiquitinase. actives 0.3% (n = 47,000). AID 1645854, 2021. purified USP7, Ub-rhodamine cleavage fluorescence. inhibition, % at 20 µM
Target sequence (Q93009 whole entry, looked up): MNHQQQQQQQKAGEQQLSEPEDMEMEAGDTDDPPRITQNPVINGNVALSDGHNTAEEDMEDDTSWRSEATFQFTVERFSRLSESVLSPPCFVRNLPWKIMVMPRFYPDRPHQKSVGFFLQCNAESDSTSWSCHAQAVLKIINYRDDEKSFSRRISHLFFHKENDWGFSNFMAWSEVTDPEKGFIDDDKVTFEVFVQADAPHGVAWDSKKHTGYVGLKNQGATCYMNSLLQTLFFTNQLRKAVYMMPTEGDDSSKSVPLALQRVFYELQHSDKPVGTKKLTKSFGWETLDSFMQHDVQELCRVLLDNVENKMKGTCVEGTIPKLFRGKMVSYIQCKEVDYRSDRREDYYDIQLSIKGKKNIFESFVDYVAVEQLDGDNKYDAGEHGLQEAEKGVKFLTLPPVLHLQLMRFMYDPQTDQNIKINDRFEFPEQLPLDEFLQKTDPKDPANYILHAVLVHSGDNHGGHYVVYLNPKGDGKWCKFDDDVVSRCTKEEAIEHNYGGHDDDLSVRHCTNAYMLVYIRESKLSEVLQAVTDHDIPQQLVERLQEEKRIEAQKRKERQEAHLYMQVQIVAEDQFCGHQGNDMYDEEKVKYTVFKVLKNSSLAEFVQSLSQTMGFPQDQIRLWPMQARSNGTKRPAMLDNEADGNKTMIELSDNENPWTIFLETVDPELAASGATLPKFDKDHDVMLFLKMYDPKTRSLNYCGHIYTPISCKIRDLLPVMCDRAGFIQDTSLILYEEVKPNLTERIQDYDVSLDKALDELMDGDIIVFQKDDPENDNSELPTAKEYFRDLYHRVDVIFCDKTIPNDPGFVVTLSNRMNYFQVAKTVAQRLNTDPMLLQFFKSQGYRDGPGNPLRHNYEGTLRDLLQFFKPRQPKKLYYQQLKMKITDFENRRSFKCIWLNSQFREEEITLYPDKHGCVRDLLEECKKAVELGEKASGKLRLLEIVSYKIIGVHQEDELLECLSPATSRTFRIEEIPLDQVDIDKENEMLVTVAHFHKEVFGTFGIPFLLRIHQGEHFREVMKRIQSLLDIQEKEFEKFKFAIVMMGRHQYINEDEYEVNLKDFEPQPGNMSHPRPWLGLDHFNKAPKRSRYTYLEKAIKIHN
USP8 block = inhibitors of human USP8 deubiquitinase | Ubiquitin carboxyl-terminal hydrolase 8 (Homo sapiens), P40818 | purified USP8, Ub-rhodamine cleavage fluorescence, 30 min | inhibition, % at 20 µM | actives 4.2% (n = 47,000) | AID 1645853, 2021
USP17 inh = inhibitors of human USP17 deubiquitinase; actives 6.5% (n = 47,000); purified USP17, Ub-rhodamine cleavage fluorescence, 3 h; inhibition, % at 50 µM
* hit, by the source's call; · = no result shown. Rule as the data show it: active = inhibition above about 30%; inactive = the rest.

SMILES | UCHL1 block | OTUD3 inh | USP10 inh | USP7 block | USP8 block | USP17 inh
Cc1ccc2ncc(NC(=O)c3ccccc3C)c(=O)n2c1 | -1.9 | 0.3 | -0.3 | -0.8 | -0.1 | -13.8
CCn1cc2c(n1)c(=O)n(Cc1ccccc1)c(=O)n2CC(=O)NCc1ccc(C)cc1 | 2.2 | 34.7* | 28.5 | 13.5 | 60.5* | 55.9*
Cc1cc(F)ccc1NC(=O)Cc1nnc(-c2ccc3ncccc3c2)o1 | -0.7 | 10.9 | -3.2 | 4.7 | 46.9* | 15.1
Cc1cc(CC2CCN(C(=O)c3c(C(C)C)noc3C)CC2)ccn1 | -1.5 | -6.2 | -1.4 | 0.5 | -5.7 | -0.1
Cc1ccc(Nc2nccc(C3CCCN3C(=O)c3cnccn3)n2)nc1 (configuration not stated) | 0.6 | 15.3 | -2.0 | 3.7 | -13.2 | 2.2
CC1=C(c2ccc(F)cc2)S(=O)(=O)NC1=NCC(=O)Nc1ccc(F)cc1F | 1.6 | 1.1 | 6.8 | 2.4 | 1.7 | 35.7*
CCn1c(-c2nnc(SCC(=O)NCCc3nc4ccccc4[nH]3)o2)cc2ccccc21 | 12.8 | 4.3 | 1.1 | 46.2* | 3.5 | 91.9*
COc1ccc(CNC(=O)CN2C(=O)c3cccc4cccc2c34)cc1 | -1.6 | -28.5 | 10.0 | -2.9 | -4.3 | 46.5*
CN(C)c1cccc(C(=O)Nc2cc(-c3cccnc3)no2)c1 | 3.0 | 7.0 | 15.2 | 3.1 | 20.8 | 50.5*
O=C(CCCn1c(=O)c2ccccc2n(CC(=O)Nc2ccc(Br)cc2F)c1=O)NCc1ccccc1Cl | -0.3 | 11.5 | -2.9 | -0.3 | 0.9 | 40.7*
CCNc1cc(N2CCCC(CCC(=O)Nc3ccc(C)cc3)C2)ncn1 (configuration not stated) | 2.3 | 3.9 | -3.1 | 0.0 | -174.6 | -22.5
COc1ccc(C(=O)Nc2cc(-c3ccccn3)no2)c(OC)c1 | 1.4 | 9.7 | -3.0 | 2.3 | 14.6 | 32.8*
COc1ccc2occ(-c3ccc4c(c3)OCCO4)c(=O)c2c1 | 7.6 | 16.0 | 3.2 | -20.8 | 12.9 | 15.8
Nc1c(C(=O)NCc2ccc3c(c2)OCO3)nnn1Cc1ccc(Br)cc1F | 6.9 | 22.4 | 30.8* | 16.3 | 82.6* | ·
CC1NC(=O)C(CC(N)=O)NC(=O)C(C(C)O)NC(=O)C(Cc2ccc(O)cc2)NC(=O)C(C(C)C)NC(=O)C(NC(=O)CC(O)CCCCCCCCCCCCN=C(N)N)C(C)OC1=O (configuration not stated) | 4.4 | 73.4* | -6.7 | -21.5 | -20.3 | 33.8*
Cn1cc2nc(SCC(=O)NCc3ccccc3Cl)n(CC3CC3)c(=O)c2n1 | -0.9 | -0.3 | 3.1 | -2.6 | 42.2* | 29.6
COCCNc1nc(Nc2cccc(OC)c2)c2cnn(C)c2n1 | -2.5 | -12.3 | -0.6 | -1.1 | 0.4 | -15.2
COc1ccccc1N1CCN(C(=O)c2[nH]c3ccccc3c2NC(=O)c2cccc(C)c2)CC1 | 2.1 | -17.1 | -1.1 | 0.2 | -19.8 | -11.9
Cc1nc(-c2ccccc2)sc1C(=O)NCc1ccc2c(c1)OCO2 | 7.0 | 0.3 | 8.9 | 2.2 | -1.7 | -0.3
COc1ccc(-c2nc(SCC(=O)Oc3c(C)cccc3C)n3[nH]c(=O)cc3n2)cc1 | -0.1 | 13.9 | 45.7* | 0.4 | 83.4* | 8.5
O=C(CN1C(=O)C2CCCN2c2ncc(Cl)cc21)NCc1ccc(F)cc1 (configuration not stated) | -2.5 | -96.3 | -8.7 | -16.1 | -23.3 | -26.6
COc1ccc(NC(=O)COc2ccc(C(=O)c3ccc(Cl)cc3)cc2)cc1OC | 1.5 | -16.1 | 2.6 | 2.1 | -0.5 | 6.9
O=C(O)Cc1ccc(NC(=O)C2Cc3ccccc3C(=O)O2)cc1 (configuration not stated) | 1.5 | 2.5 | 1.1 | 5.0 | -13.1 | -5.9
Cc1ccn2cc(-c3ccc(NC(=O)C(C)Oc4ccccc4)cc3)nc2n1 (configuration not stated) | -0.2 | -6.5 | 12.9 | 7.7 | 40.0* | -6.0
COc1cc(OC)cc(C(=O)NCCS(=O)(=O)N2CCN(c3ccccc3)CC2)c1 | 2.7 | -2.2 | 0.7 | 5.0 | -12.6 | -4.6
Cc1nn(C)cc1C(C(=O)NC1CCCCC1)N(C(=O)CN1C(=O)c2ccccc2S1(=O)=O)c1ccc2c(c1)OCO2 (configuration not stated) | 12.0 | 3.9 | 40.4* | 19.2 | 15.9 | 56.2*
COc1ccccc1CNC(=O)c1ccccc1OCc1ccc(F)cc1 | 3.8 | 27.4 | 5.6 | -8.6 | 23.4 | 27.4

Screening results from PubChem.
